Among the data in publication PMC12136788 are binding signal values, retold here.

Residue numbers refer to the chain shown, from its start. Whole data set: some 24,000 sequences, median “enrichment r” near 0.99, cut for the highest 2% near 3.7. The full list was thinned out, with the highest values kept by preference.

Sequences and labels used below:
B1: 53612100_53613521_5214_CDS_ENSG00000086758_ENST00000262854|human|control|control (ssRNA)
RNA: GGGAGUUCUACAGUCCGACGAUCAGAGCGAUCAUCAAACCAGCGCCAGUUGUUGCUGUUGGAUUGCAGGUACUUAGUCAUCUGGGCUCUCCUUUUUGAGGAGAUGGCUGUCUUUUCAUAGAAAUCAAUCAGGAGCAACACUGGCAACAGAGGAUUGAGCAUCA
B2: chr1:163117127:163117128:-_ENSG00000143248_ENST00000313961|hu_hu|motif|central (ssRNA)
RNA: GGGAGUUCUACAGUCCGACGAUCGCAGGGUUAUUAUGGAGGAAAUAACUCACAGGAUGAUUUCAUAGCCUGGCUAAAUUACGGCUUGAUUAACUCCUGAUAAAACUCAGAGCGCACAAAGCGAGGCAGAGAAUCCUUUUCCAUCAACAGAGGAUUGAGCAUCA
B3: chr7:140404665:140404666:+_ENSG00000090266_ENST00000247866|hu_hu|hu_hu_hu_mus_False|28_98 (ssRNA)
RNA: GGGAGUUCUACAGUCCGACGAUCUGCUCCUACUCGUAGGCUGAGUCUACAGUGUCAGUCCUCGUCAUCAGGAGGGAUUCCCAGUUCUUCAUCUGUCCACUGUGAAGGAUCAGGAUAUGAAAAGUGACCCAGCACAGCAUCCGACAACAGAGGAUUGAGCAUCA
B4: chr9:34402745:34402746:-_ENSG00000164970_ENST00000297620|hu_hu|motif|central (ssRNA)
RNA: GGGAGUUCUACAGUCCGACGAUCGGGGACGACCAGCCUUGUUCGGGCCAUGACAUUGUUCUUCUUGGGUUGCUGGUUGACAGGGCGGCCCAUGCUGCCAUUCUUCAGGGAGCCCUUCCGGGCCAGCUCCCGCUGCUUCUCCUCCAACAGAGGAUUGAGCAUCA
B5: chr2:153237265:153237266:-_ENSMUSG00000061411_ENSMUST00000109784|mus_mus|mus_mus_mus_hu_False|1_108 (ssRNA)
RNA: GGGAGUUCUACAGUCCGACGAUCAAAAAAAAGAAAAAAAAAGUGUCCUUGUGCCCAAAGUCUCAGGUGCUUGGAGUGUGGCUAGAAACAGCUCUUUUGGAUCCCACCUCUUUCAAAAACAAAAUGUACCAACUGGUAGGCAGGCAACAGAGGAUUGAGCAUCA
B6: chr2:153237265:153237266:-_ENSMUSG00000061411_ENSMUST00000109784|mus_mus|mus_mus_mus_hu_False|1_98 (ssRNA)
RNA: B5 RNA with G32A, A37G
B7: chr2:153237265:153237266:-_ENSMUSG00000061411_ENSMUST00000109784|mus_mus|mus_mus_mus_hu_False|98_98 (ssRNA)
RNA: B5 RNA with G32A, A37G, A137G, G138A, C140G, A141C, G142A
B8: chr11:86532819:86532820:-_ENSMUSG00000047126_ENSMUST00000103186|perfect_dup|FALSE|FALSE (ssRNA)
RNA: GGGAGUUCUACAGUCCGACGAUCCAUGGCUCUGAGACAUUCUAGGGAGUCUUCUACUGAUAAGGAACCAAAGUAGUUGACUAACCACUCAGGGUUAAGAAGAUGGGUGUGAACCACUGCACGUUUUAUAUCAUAUAAAUCAGUCAACAGAGGAUUGAGCAUCA
B9: chr1:39494564:39494565:+_ENSG00000168653_ENST00000372967|hu_hu|hu_hu_hu_mus_True|18_38 (ssRNA)
RNA: GGGAGUUCUACAGUCCGACGAUCAUGCAUUCGCCUCAUCGUUUUGUACCGAAGCAAGCACUCUUCGAAGUCAUCGAACUCUAUCUUGCACUCCUUUUCUGCCCGAGUCCCACCGAUUCCAUGUGCACACUCUAUCCACUCUUUCAACAGAGGAUUGAGCAUCA
B10: chr14:89338683:89338684:+_ENSG00000165533_ENST00000346301|hu_hu|hu_hu_hu_mus_False|48_58 (ssRNA)
RNA: GGGAGUUCUACAGUCCGACGAUCGUGGUUGUUGUGGACCAGGGCCAGCCUGAAGCAUUGGUGGGCCAAGUUUGUAUCUCCUAUUCCCACAGCUACAUGCCCCAGGUUGUACCAGACAUCAGCUGCCUCUUCUUCAUUUUCAGCCAACAGAGGAUUGAGCAUCA
B11: chr11:6247107:6247108:+_ENSMUSG00000020456_ENSMUST00000003461|mus_mus|motif|central (ssRNA)
RNA: GGGAGUUCUACAGUCCGACGAUCAAACAUAGGUUCGUCCAUCUCAUUGUGGCCAUUUCGUCGAUAACACACCAGAUCAACGGCAACAUCCUUGUGGAAGGUGUUUCUCCACUCAGCUGCCACCUUGCAUACAUACAUGACAGCCAACAGAGGAUUGAGCAUCA
B12: chrX:41029285:41029286:+_ENSG00000124486_ENST00000378308|hu_hu|FALSE|FALSE (ssRNA)
RNA: GGGAGUUCUACAGUCCGACGAUCUGUAUGAGACCAUACCUCCAAGUCAUCAACCUGUCUGCCCUGGUUUGGAAAUCGAACUACAAAAGAGAGGUGUUUACCGCGGAAUGCUCUCGACAUAGGGAGAAUUGUUCUUUCCUCAUGCAACAGAGGAUUGAGCAUCA
B13: chr1:39494447:39494448:+_ENSG00000168653_ENST00000372967|hu_mus|hu_hu_hu_mus_False|18_38 (ssRNA)
RNA: GGGAGUUCUACAGUCCGACGAUCGCACCGAGCGGCGUUCUUAUAGGGCUGUUCUGCGCUUAGGAACAUAAAGUGCCGGUCCAGGCUGAUGCCCAGCCUUUUCUGGAUGUCAAGGAAAGGCAUGGCCCUGCAGUGCCCUUGUCACAACAGAGGAUUGAGCAUCA
B14: chrX:41000244:41000245:+_ENSG00000124486_ENST00000378308|hu_mus|motif|central (ssRNA)
RNA: GGGAGUUCUACAGUCCGACGAUCUGCUUCUUUCUUCAGCUCUUCAUCAGUUAAGUUUUCUAAAAACUGUGGAACCAUUUCGGUUAUUGGAAGAAAGUACUUUUUCACUGUGUGAAGAGUAAGAAACUCAUAGCACUGUCCAAACAACAGAGGAUUGAGCAUCA
B15: chr4:56294251:56294252:-_ENSG00000134852_ENST00000309964|hu_hu|motif|central (ssRNA)
RNA: GGGAGUUCUACAGUCCGACGAUCAACAUAGCACUGAGGUAUUUUUUAUUUUUAAAAUUGAAGGAAACAAAGUCUGGAUCGGAUUAUUUUUACAUUUACAAAAACUGCUACUGCUUGGCUCUUUUGCUAUAAGUUUAGGUUCUGCAACAGAGGAUUGAGCAUCA
B16: chr1:34870196:34870197:-_ENSMUSG00000037503_ENSMUST00000047534|mus_mus|motif|central (ssRNA)
RNA: GGGAGUUCUACAGUCCGACGAUCUGAGCCCAUCUACUCAUCAGAUUGCAUAAAAAAUUAAAACAGUAUGAAUUUACAUCGGAUUGAACUGGCUUGGGAUGGACAGUCUGCCCGUUCCUUUGUUUUGACACAUAAGUUCCAUGACAACAGAGGAUUGAGCAUCA
B17: chr4:56294251:56294252:-_ENSG00000134852_ENST00000309964|hu_hu|FALSE|FALSE (ssRNA)
RNA: B15 RNA with G80U, G81A
B18: 54592465_54592585_3431_3pUTR_ENSMUSG00000005225_ENSMUST00000119706|mouse|control|control (ssRNA)
RNA: GGGAGUUCUACAGUCCGACGAUCUUGCUUGGCUUAAAAUUUUAUUACAAGUGUUUUUAAGAGGCAAGGUCUUGCUAUGUUGUUCAGGUUAAUCUCCAAAUCUUGGGCUCAAAUAAUACUUUACUCUCAUACUUCUGGGUAGCUCAACAGAGGAUUGAGCAUCA
B19: chr1:34870196:34870197:-_ENSMUSG00000037503_ENSMUST00000047534|mus_mus|FALSE|FALSE (ssRNA)
RNA: B16 RNA with G80U, G81A
B20: chr4:17845017:17845018:+_ENSG00000109805_ENST00000514176|hu_mus|hu_hu_hu_mus_False|48_58 (ssRNA)
RNA: GGGAGUUCUACAGUCCGACGAUCGCUCUCUUAACUUGUAUCUUCAUUAAGGAACUCUGCAAGGUUAAGUUUACUUUUUCUAGUGCUGCGGUUUUGGGCUCGUCUGGGUAAUCUCAUCUUCAUUUCUGAUGGUGGUUCAUGAUCCAACAGAGGAUUGAGCAUCA
B21: chr6:114281168:114281169:-_ENSG00000196591_ENST00000368632|hu_hu|hu_hu_hu_mus_True|1_18 (ssRNA)
RNA: GGGAGUUCUACAGUCCGACGAUCUUCCAUUUUUCGGUAUAAACCAUAAUUUAGCAGCAAGUUAUGAGUCAUCCGGAUUCUAUGAGGCUUCAUGGGAUGACCCUGGCCAUAAUAAUAAUUUCCAAUAUCACCAUCAUACUAGAACAACAGAGGAUUGAGCAUCA
B22: 83260623_83262902_554_CDS_ENSMUSG00000031715_ENSMUST00000043359|mouse|control|control (ssRNA)
RNA: GGGAGUUCUACAGUCCGACGAUCUUCUUUUUGCUUUCCAGGUGAUCCAUGAUCAAAUACUUCCUCCAUCUCGGUGUCCGCGGGGCCCGAGCCCGCAGCACACGGAGCCGCGGGCGCCGCGCCGCCCUCGGGGCCGCCUUUGUUCAACAGAGGAUUGAGCAUCA

For the test, the target named is T1, UNK ZnF1-3 (human, UniProt Q9C0B0 31-174).
T1 sequence: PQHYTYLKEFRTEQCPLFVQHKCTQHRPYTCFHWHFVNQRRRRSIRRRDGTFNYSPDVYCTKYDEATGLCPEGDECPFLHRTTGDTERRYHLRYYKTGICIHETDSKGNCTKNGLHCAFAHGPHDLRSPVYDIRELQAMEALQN
In words: nsRBNS (natural sequence RNA bind-n-seq); RBNS binding buffer (assumed for nsRBNS): 25 mM Tris pH 7.5, 150 mM KCl, 3 mM MgCl2, 0.01% Triton X-100, 500 ug/ml BSA, 20 U/ml SUPERase-In, 4 C; UNK is unkempt and MSI1 is Musashi-1; names of the RNAs are library labels; protein concentration not given here; high values mean tight binding.
B1 had a binding signal of 1.05 enrichment R.

B2: the binding signal came out at 1.52 enrichment R.

B3 gave a binding signal of 0.773 enrichment R.

With B4, the binding signal is 0.859 enrichment R.

With B5, the binding signal was found to be 4.2 enrichment R.

B6 gave a binding signal of 4.8 enrichment R.

Regarding B7, the binding signal turned out to be 3.61 enrichment R.

In the case of B8, the binding signal stood at 1.15 enrichment R.

For B9, the binding signal was 0.624 enrichment R.

Molecule B10 gave a binding signal of 0.726 enrichment R.

With B11, the binding signal was found to be 0.7 enrichment R.

Take B12: the binding signal came out at 1.07 enrichment R.

The molecule B13 displayed a binding signal of 0.685 enrichment R.

In turn, B14 had a binding signal of 0.545 enrichment R.

B15 came in with a binding signal of 3.76 enrichment R.

B16 displayed a binding signal of 1.36 enrichment R.

In turn, B17 registered a binding signal of 4.1 enrichment R.

B18 had a binding signal of 1.3 enrichment R.

Consider B19, for which the binding signal was found to be 1.33 enrichment R.

B20 displayed a binding signal of 0.378 enrichment R.

Regarding B21, the binding signal was found to be 1 enrichment R.

Molecule B22 yielded a binding signal of 0.826 enrichment R.
